From the OligoGym collection

target: DCX; assay: pooled miR-30 sensor sort-seq; sequence = guide strand; conditions: shRNA
Also: reference of the scale not given here.

Sequence | sensor-assay potency score (higher = more potent)
TTTATTTCCATAGCAAACTGGA | -0.272
TTCATTTAAATCAACTCCGATT | -0.375
AATGACATTACACACATCTTGC | -0.654
TTGAATGCTGCGAATCTTCAGC | -0.1
TTGATCACAATGCTGTTCCTTA | 0.503
TTCTCTTATATGGACTGTCTAT | -0.935
TTACTTGTGACTGTGGAGGAGA | -0.0876
TAGAGTTTTTTGACAACCCCGG | -0.351
TTTCTGGCTATAACTATTCTAA | -0.801
TTAAAGAACTTACCACACGTGG | -0.728
TTAACACCTACAATCTGGCTTC | 0.157
TTCGGTAGAAGCTACAGTGGGC | 0.324
TTGTATACAAGTCATAAGGGAT | -0.914
TACAAGGTGACTTCTGTTGTGC | 0.124
TACAACTGTAAGACAACTGGGA | 0.406
TTGGGATTGACATTCTTGGTGT | 0.0923
TCTATCTTAAAACAGCTGCAGG | -0.806
TCTAGTAGTACATATACCGCAA | 0.223

target: DDAH1; assay: as above; conditions: shRNA

Sequence | sensor-assay potency score (higher = more potent)
TTAGATATATACAGTTTGCTGC | -0.536
TACTATATTGAGCTGAAGTTTT | -1.16
TAAAACATCTCCGCCATCTAAA | -0.943
TTAATTAAAACTGAGCAGCAGG | -0.0699
TACAGTTTGCTGCTATGTCATC | -1.54
TTGCATGATCTTAAGGGCCTTC | -0.108
TAAACCTTTGCACTTTCTGGAT | -0.647
TTCATCTTTCATCTCTACTATA | -1.1
TTTCTGGATACTCTTCCGGGGT | -1.06
ATCTCTACTATATTGAGCTGAA | -0.824
TAAAGTTGCATTTTCATCTTTC | 0.237
TTTCATCTCTACTATATTGAGC | -0.645

target: DDB2; assay: as above; conditions: shRNA

Sequence | sensor-assay potency score (higher = more potent)
AACTCGGATCTCGCTCTTCTGG | -1.5
TTTAACAAATCGCCACCTCTGC | -0.868
TCTCCTGTGACCACCATTCGGC | -0.886
TTTTGAAATTAGGATCTGGGTA | -0.102
TGAGTTTCCATCGAACACGTCG | 0.1
TAAAGTCTTGCAGCCTAGTTGT | -0.222
TTGATGGTGTCTGAGCTGGCAA | -1.17
TAAACTCGGATCTCGCTCTTCT | 0.0905
TTTAGTTCCAAGATAACCTTGG | 0.69
TTTGAAATTAGGATCTGGGTAT | -0.00871
